Results: PubChem BioAssay (Tox21)
Inconclusive results are not listed. Calls of active or inactive are those of the source. Calls come from the whole dose curve.

Experiments:
[1] = biological target: Acetylcholinesterase (Homo sapiens) (UniProt P22303); test: Acetylcholinesterase (AChE) small molecule antagonists: colormetric cell-based qHTS assay (AID 1347395); note: nearly all actives have a fitted effect of over 30% in size
Summary of the method: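 Endogenous AChE of human neuroblastoma SH-SY5Y cells was measured with an Ellman-type DTNB/acetylthiocholine mix. Compound pretreatment lasted 30 min at 37 C; substrate reaction ran 90 min at 37 C.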

[2] = biological target: Acetylcholinesterase (Homo sapiens) (UniProt P22303); test: Acetylcholinesterase (AChE) small molecule antagonists: enzyme-based qHTS assay (AID 1347397); settings: Potency: AChE enzyme activity inhibition; outcome: AChE enzyme activity inhibition; note: nearly all actives have a fitted effect of over 55% in size
Summary of the method: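 In this quantitative HTS, compounds from the Tox21 10K collection were preincubated 30 min at ambient temperature with recombinant human AChE dispensed at 50 mU/mL. Hydrolysis of acetylthiocholine was then followed for 10 min by DTNB colour development.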

[3] = biological target: Acetylcholinesterase (Homo sapiens) (UniProt P22303); test: Acetylcholinesterase (AChE) small molecule antagonists: fluorescence cell-based qHTS assay (AID 1347398); settings: Potency: AChE activity; outcome: AChE activity; note: nearly all actives have a fitted effect of over 50% in size
Summary of the method: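 Cells (SH-SY5Y) attached overnight, were dosed with compound or DMSO vehicle for 30 min at 37 C, and then incubated 40 min at room temperature with acetylthiocholine and Thiolite Green; green fluorescence indexed AChE activity.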

[4] = biological target: Acetylcholinesterase (Homo sapiens) (UniProt P22303); test: Acetylcholinesterase (AChE) small molecule antagonists: enzyme-based qHTS assay with human liver microsomes (AID 1347399); settings: Potency: qHTS inhibition; outcome: qHTS inhibition; note: nearly all actives have a fitted effect of over 60% in size
Summary of the method: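 Recombinant human AChE (50 mU/mL in the enzyme mix) and human liver microsomes (0.25 mg/mL final) were preincubated with compound and NADPH (0.25 mg/mL final) for 30 min at 37 C. Acetylthiocholine/DTNB was then added; thiocholine was read colorimetrically after 10 min at room temperature.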
% is set by controls: 0 for no effect and ±100 for the full control effect.

Acetylcholinesterase (Homo sapiens), sequence (P22303 whole entry, looked up): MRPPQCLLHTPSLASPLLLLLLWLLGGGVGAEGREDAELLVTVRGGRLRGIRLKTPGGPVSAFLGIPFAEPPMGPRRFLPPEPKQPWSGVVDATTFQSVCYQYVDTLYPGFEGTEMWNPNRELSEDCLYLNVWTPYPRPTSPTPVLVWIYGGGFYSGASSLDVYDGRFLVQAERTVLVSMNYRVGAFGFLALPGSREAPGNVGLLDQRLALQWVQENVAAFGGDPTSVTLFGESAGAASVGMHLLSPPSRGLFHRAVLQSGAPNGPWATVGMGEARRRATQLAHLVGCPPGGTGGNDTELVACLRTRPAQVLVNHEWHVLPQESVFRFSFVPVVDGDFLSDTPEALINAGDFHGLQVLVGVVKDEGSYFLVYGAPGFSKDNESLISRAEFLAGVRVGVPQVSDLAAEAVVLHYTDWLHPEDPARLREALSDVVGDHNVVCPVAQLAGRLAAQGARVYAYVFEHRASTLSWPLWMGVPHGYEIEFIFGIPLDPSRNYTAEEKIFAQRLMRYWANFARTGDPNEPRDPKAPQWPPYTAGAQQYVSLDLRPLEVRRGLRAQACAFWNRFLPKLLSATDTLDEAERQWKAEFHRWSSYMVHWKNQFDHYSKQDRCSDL

O=C(N[C@@H](Cc1ccccc1)[C@@H](O)C(=O)N1C[C@@H](O)[C@@H](O)C1)c1cc2cc(Cl)ccc2[nH]1
inactive: Potency [1] | Potency [2] | Potency [3] | Potency [4]

CN(C)CCOC(c1ccccc1)c1ccc(Br)cc1 (stereo not given)
inactive: Potency [1] | Potency [2] | Potency [3] | Potency [4]

COc1c(Cl)ccc(Cl)c1C(=O)O
inactive: Potency [1] | Potency [2] | Potency [3] | Potency [4]

CO[C@@H]1[C@@H](OC(N)=O)[C@@H](O)[C@H](Oc2ccc3c(O)c(NC(=O)c4ccc(O)c(CC=C(C)C)c4)c(=O)oc3c2C)OC1(C)C
inactive: Potency [1] | Potency [2] | Potency [3] | Potency [4]

Cc1cccc(S(=O)(=O)O)c1C
inactive: Potency [1] | Potency [2] | Potency [3] | Potency [4]

CCN[C@H]1C[C@H](C)S(=O)(=O)c2sc(S(N)(=O)=O)cc21
inactive: Potency [1] | Potency [2] | Potency [3] | Potency [4]

COc1cc(CNC(=O)CCCC/C=C/C(C)C)ccc1O
inactive: Potency [1] | Potency [2] | Potency [3] | Potency [4]

CC(C)C(=O)Nc1cccc(C(F)(F)F)c1
inactive: Potency [1] | Potency [2] | Potency [3] | Potency [4]

CC1=C(CC(=O)O)c2cc(F)ccc2/C1=C\c1ccc(S(C)=O)cc1 (stereo not given)
inactive: Potency [1] | Potency [2] | Potency [3] | Potency [4]

O=Cc1ccc(Cl)cc1
inactive: Potency [1] | Potency [2] | Potency [3] | Potency [4]

CCCCCCCCCCOC(=O)c1ccccc1C(=O)OCCCCCCCC
inactive: Potency [1] | Potency [2] | Potency [3] | Potency [4]

CCCCCCC1CCCC(=O)O1 (stereo not given)
inactive: Potency [1] | Potency [2] | Potency [3] | Potency [4]

Cc1cccc(O)c1C
inactive: Potency [1] | Potency [2] | Potency [3] | Potency [4]

CC(C)(C)CC(C)(C)c1ccc(Nc2ccc(C(C)(C)CC(C)(C)C)cc2)cc1
inactive: activity, negative = inhibition [1] -3.03% [at 10.5 µM] | activity change, negative = inhibition [2] -6.81% [at 10.5 µM] | activity change, negative = inhibition [3] -4.09% [at 10.5 µM] | activity change, negative = inhibition [4] 0.323% [at 10.5 µM]

O=C1c2ccccc2C(=O)c2c(O)c(O)cc(O)c21
inactive: Potency [1] | Potency [2] | Potency [3] | Potency [4]

CCCCCCCCS(=O)(=O)Cl
inactive: Potency [1] | Potency [2] | Potency [3] | Potency [4]

CCCCCCCCN
inactive: Potency [1] | Potency [2] | Potency [3] | Potency [4]

[O-][N+](=Nc1ccccc1)c1ccccc1
inactive: Potency [1] | Potency [2] | Potency [3] | Potency [4]

C=CCOC(=O)CCCCCC
inactive: Potency [1] | Potency [2] | Potency [3] | Potency [4]

CC(=O)[O][Al][O]C(C)=O
inactive: Potency [1] | Potency [2] | Potency [3] | Potency [4]

CC(=O)[C@H]1CC[C@H]2[C@@H]3C[C@H](C)C4=CC(=O)CC[C@]4(C)[C@H]3[C@@H](O)C[C@]12C
inactive: Potency [1] | Potency [2] | Potency [3] | Potency [4]

O=C1c2cccc3c2[C@H](CCC3)CN1[C@@H]1CN2CCC1CC2
inactive: Potency [1] | Potency [2] | Potency [3] | Potency [4]

CC1CCC(C(C)C)C(O)C1 (stereo not given)
inactive: Potency [1] | Potency [2] | Potency [3] | Potency [4]

CC(O)c1ccccc1 (stereo not given)
inactive: Potency [1] | Potency [2] | Potency [3] | Potency [4]

O=c1[nH]c(=O)c2cn[nH]c2[nH]1
inactive: Potency [1] | Potency [2] | Potency [3] | Potency [4]

CC(C)(C)C1=CC(=O)C(C(C)(C)C)=CC1=O
inactive: Potency [1] | Potency [2] | Potency [3] | Potency [4]

CC(C)(N=C=O)c1cccc(C(C)(C)N=C=O)c1
inactive: Potency [1] | Potency [2] | Potency [3] | Potency [4]

C=CCOCC(CC)(CO)COCC=C
inactive: Potency [1] | Potency [2] | Potency [3] | Potency [4]

CCCCC(CC)COC(=O)CCCCC(=O)OCc1ccccc1 (stereo not given)
inactive: Potency [1] | Potency [2] | Potency [3] | Potency [4]

COC(=O)Nc1nc2ccc(Sc3ccccc3)cc2[nH]1
inactive: Potency [1] | Potency [2] | Potency [3] | Potency [4]
